Screening results (PubChem)
Sampled rows, rich in hits. Any-hit rate of the full collection: about 1.5%.
NSD2 HMT inh = NSD2 (human) methyltransferase inhibition; NSD2 peptide methylation, AlphaScreen, 120 min; inhibition, % at 12.5 µM; 0.54% of 310,000 active; O96028; in the data active = inhibition above about 50%
miR122 inh = blocks miR-122 activity in Huh7 sensor cells; Huh7 miR-122 Renilla luciferase sensor, 48 h; neutral wells = 0, positive control = 100; activation (reporter increase), % at 12.5 µM; 0.3% of 340,000 active;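 active = mean replicate activation score at least 90 and every replicate individually at or above 90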;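 note: higher luciferase means less miR-122 activity so hits act as miR-122 inhibitors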
AF4-AF9 inh = inhibitors of human MLL-AF4/AF9 interaction; P42568; AlphaScreen, biotin-AF4 peptide binding to FLAG-AF9; inhibition, % at 10 µM; 0.47% of 350,000 active;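 active = every replicate reaching a set inhibition limit, whatever the replicate mean, cut at about 25% in these data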;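 note: 0% = plate neutral control median and 100% = total signal loss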
Casp6 inh = inhibitors of human caspase-6; AID 686996; 0.53% of 350,000 active; inhibition, % at 12.5 µM; P55212; purified caspase-6, Z-VEID-R110 cleavage fluorescence;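 active = mean inhibition across replicates at least about 35%, with every replicate also reaching that limit, limit read from the data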;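 note: 0% = median of neutral control wells and 100% = no fluorescence left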
RAD52 anneal inh = blocks human RAD52 DNA annealing | recombinant RAD52 DNA annealing, FRET fluorescence | inhibition, % at 18.7 µM | 0.46% of 360,000 active | AID 651710;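 active = every replicate showing at least 50% inhibition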
An asterisk follows results filed as active; / = not tested or not shown; [ ] = another dose, or the depositor's remark.

SMILES	NSD2 HMT inh	miR122 inh	AF4-AF9 inh	Casp6 inh	RAD52 anneal inh
N#Cc1c(Cl)nsc1NN	11	/	51*	22	-42
O=C(/C=C/c1cccs1)N1CCN(c2ccc(O)cc2)CC1	6	/	-2	62*	2
CC1CCc2c(sc(NC(=O)Cn3cnc([N+](=O)[O-])n3)c2C(N)=O)C1 (configuration not stated)	-1	-3	-1	3	-17
Cc1c(/C=N\NC(=O)C2(C)CC2(Cl)Cl)cnn1C (configuration not stated)	-4	2	/	/	/
O=C(C[C@H]1CC[C@H]2[C@@H](COC[C@H](O)CN2S(=O)(=O)c2ccccc2)O1)NCc1ccc(-c2ccccc2)cc1	/	5[16.7 µM]	21	-11	92*
CCOc1cc(C)c(C(C)C)cc1S(=O)(=O)NCc1ccccn1	-2	104*	/	/	/
C[C@@H]1CN([C@@H](C)CO)C(=O)Cc2cc(NC(=O)c3ccncc3)ccc2O[C@H]1CN(C)Cc1ccc(C(=O)O)cc1	/	/	-2	0	-19
N=C1S/C(=C\c2ccco2)C(=O)N1c1ccc2c(c1)OCO2	5	-7	-2	13	-11
COc1cc(C(=O)NC(CCSC)C(=O)OCc2cc([N+](=O)[O-])cc3c2OCOC3)cc(OC)c1OC (configuration not stated)	2	/	-3	36*	-23
C[C@H](CO)N1C[C@H](C)[C@H](CN(C)S(=O)(=O)c2cccs2)OCCCC[C@H](C)Oc2ccc(NS(=O)(=O)c3cn(C)cn3)cc2C1=O	/	2[16.7 µM]	-2	1	109*
CN(C)CC#Cc1ccc([C@@H]2[C@@H](CO)N3CCCCN(C(=O)Nc4ccccc4F)C[C@H]23)cc1	/	1[16.7 µM]	4	3	54*
Cc1cc(C)n2nc(C)c(-c3ccccc3)c2n1	-6	/	-6	0	3
CN(c1ccccc1)S(=O)(=O)c1ccc(C(=O)NNC(=O)c2ccccc2)cc1	-2	-3	0	5	-6
CCCOc1ccc(C2C(C(=O)c3ccco3)=C(O)C(=O)N2CCN2CCOCC2)cc1OC (configuration not stated)	-4	/	/	/	/
COc1ccc(-c2cc(C)no2)cc1S(=O)(=O)Nc1ccccc1	-1	120*	-14	2	-16
CCNC(=O)[C@@H]1[C@@H](CO)[C@@H]2Cn3c(ccc(-c4cccc(F)c4)c3=O)[C@@H]2N1Cc1nccs1	/	4[16.7 µM]	1	1	36
COc1ccc2c3c([nH]c2c1)[C@@H](CO)N(Cc1nccs1)CC31CCN(Cc2cncnc2)CC1	/	/	2	/	50*
Cc1ccc(S(=O)(=O)N(C)C[C@@H]2Oc3ccc(NC(=O)C4CC4)cc3C(=O)N([C@@H](C)CO)C[C@@H]2C)cc1	/	-3[16.7 µM]	-1	-2	-13
COc1ccc(NC(=O)/C(C#N)=C/c2ccc(-c3ccccc3C(=O)O)o2)cc1	3	/	0	2	-1
N=C1S/C(=C\c2ccco2)C(=O)N1c1nccs1	8	1	0	37*	-22
Cn1c(SCc2ccc(C#N)cc2)nnc1-c1ccncc1	0	-4	-3	-2	0
CCCNC(=O)NC[C@@H]1[C@@H](c2ccc(C3=CCCC3)cc2)[C@H](CO)N1C(=O)CC	/	343*[16.7 µM]	-8	-3	-93
Cc1nnc(-c2ccc(N3CCOCC3)c([N+](=O)[O-])c2)o1	1	-1	/	/	/
OC[C@@H]1[C@H](c2ccc(C#CC3CCCC3)cc2)[C@H]2CN(CCC(F)(F)F)CCCCN12	/	-24[16.7 µM]	25*	2	34
CCOc1cc(/C=C2\C(=N)N3N=C(S(=O)(=O)CC)SC3=NC2=O)ccc1OC(=O)c1ccco1	29	-1	-4	11	-118
SMILES	NSD2 HMT inh	miR122 inh	AF4-AF9 inh	Casp6 inh	RAD52 anneal inh
CC(/C=C/c1ccco1)=N\NC(=O)c1cccnc1	1	/	/	/	/
O=C(/C=C/c1ccccc1)NCc1cccnc1	-2	-3	-2	-2	-7
Oc1ccc(CN2CCN(c3ccccc3)CC2)c2cccnc12	/	3	/	5	-2
COc1ccc2c3c(n(C)c2c1)[C@H](CO)NCC31CCN(C(=O)CC2CC2)CC1	/	/	4	/	/
CCOCCCNC(=S)Nc1ccc2nc(N3CCOCC3)cc(C)c2c1	37	3	3	8	7
O=C(/C=C/c1ccco1)c1cccnc1	28	/	-1	65*	-45
Cc1ccc2nc(SCC(=O)N(CC(C)C)c3c(N)n(Cc4ccccc4)c(=O)[nH]c3=O)[nH]c2c1	0	2	27*	2	-15
COc1cccc(CNS(=O)(=O)c2cc(Br)cc3c2N(C(C)=O)C(C)C3)c1 (configuration not stated)	-1	44	/	/	/
COc1cc(/C=C2\C(=N)N3N=C(S(C)(=O)=O)SC3=NC2=O)ccc1OC(=O)c1ccco1	48	/	-1	41*	-80
O=C(C[C@H]1CC[C@H]2[C@@H](COC[C@@H](O)CN2S(=O)(=O)c2ccc(F)cc2)O1)NCC1CCCCC1	/	1[16.7 µM]	9	0	21
CCS(=O)(=O)NCC[C@@H]1CC[C@@H](NC(=O)C2CCOCC2)[C@@H](CO)O1	/	/	-3	-1	-13
CCC(=O)NC1=C(NC(C)c2ccccc2)C(=O)c2ccccc2C1=O (configuration not stated)	-3	4	/	/	/
CSc1ccc(S(=O)(=O)Nc2ccc(F)cc2)cc1	0	120*	/	/	/
O=C(C[C@@H]1CC[C@H](NC(=O)c2cccc(F)c2)[C@H](CO)O1)NCc1ccc(Oc2ccccc2)cc1	/	/	1	8	-1
C[C@H]1CN([C@@H](C)CO)S(=O)(=O)c2ccc(C#CC(C)(C)O)cc2O[C@@H]1CN(C)C	/	3[16.7 µM]	-1	0	-1
CNC[C@@H]1Oc2ncc(-c3ccccc3C)cc2C(=O)N([C@H](C)CO)C[C@@H]1C	/	/	4	-1	-13
COc1ccccc1S(=O)(=O)N[C@@H]1CC[C@H](CCn2cc(C3CC3)nn2)O[C@H]1CO	/	/	2	1	0
CNC[C@H]1Oc2cc(C#Cc3ccc(OC)cc3)ccc2S(=O)(=O)N([C@H](C)CO)C[C@@H]1C	/	5[16.7 µM]	9	0	56*
CCN(CCNCC(O)COCc1ccc(Cl)cc1)c1cccc(C)c1 (configuration not stated)	32	/	29*	0	11
